ChEMBL document CHEMBL1961873, “Compounds: GSK PKIS; Assays: Nanosyn kinase panel” (2012)

Key:
[1] = target: Glycogen synthase kinase-3 beta (Homo sapiens) (UniProt P49841); conditions: at 1 µM;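 note: reported values are mean percent inhibition of GSK3B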
[2] = target: Homeodomain-interacting protein kinase 1 (Homo sapiens) (UniProt Q86Z02); conditions: at 1 µM
[3] = target: T1, Homeodomain-interacting protein kinase 4 (Homo sapiens) (UniProt Q8NE63); conditions: at 0.1 µM
T1 sequence (whole entry): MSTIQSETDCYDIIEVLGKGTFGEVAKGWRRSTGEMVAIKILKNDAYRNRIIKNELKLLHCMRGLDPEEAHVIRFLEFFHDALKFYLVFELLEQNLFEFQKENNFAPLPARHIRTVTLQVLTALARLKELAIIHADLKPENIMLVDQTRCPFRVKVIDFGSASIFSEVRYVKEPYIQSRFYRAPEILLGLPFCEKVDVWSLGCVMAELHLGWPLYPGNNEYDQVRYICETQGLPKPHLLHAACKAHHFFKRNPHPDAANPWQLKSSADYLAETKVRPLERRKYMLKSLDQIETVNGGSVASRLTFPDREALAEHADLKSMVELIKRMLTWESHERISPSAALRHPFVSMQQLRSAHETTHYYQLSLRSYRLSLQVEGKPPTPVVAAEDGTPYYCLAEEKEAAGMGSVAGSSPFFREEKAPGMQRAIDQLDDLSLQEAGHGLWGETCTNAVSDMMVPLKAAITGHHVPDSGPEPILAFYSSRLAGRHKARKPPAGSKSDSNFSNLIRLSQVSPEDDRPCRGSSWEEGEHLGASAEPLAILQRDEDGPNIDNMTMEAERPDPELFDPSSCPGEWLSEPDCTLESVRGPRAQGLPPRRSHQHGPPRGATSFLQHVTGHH

[4] = target: T1, Homeodomain-interacting protein kinase 4 (Homo sapiens); conditions: at 1 µM
[5] = target: Mitogen-activated protein kinase 9 (Homo sapiens) (UniProt P45984); conditions: at 0.1 µM
Sequence of Mitogen-activated protein kinase 9 (Homo sapiens) (P45984 whole entry, looked up): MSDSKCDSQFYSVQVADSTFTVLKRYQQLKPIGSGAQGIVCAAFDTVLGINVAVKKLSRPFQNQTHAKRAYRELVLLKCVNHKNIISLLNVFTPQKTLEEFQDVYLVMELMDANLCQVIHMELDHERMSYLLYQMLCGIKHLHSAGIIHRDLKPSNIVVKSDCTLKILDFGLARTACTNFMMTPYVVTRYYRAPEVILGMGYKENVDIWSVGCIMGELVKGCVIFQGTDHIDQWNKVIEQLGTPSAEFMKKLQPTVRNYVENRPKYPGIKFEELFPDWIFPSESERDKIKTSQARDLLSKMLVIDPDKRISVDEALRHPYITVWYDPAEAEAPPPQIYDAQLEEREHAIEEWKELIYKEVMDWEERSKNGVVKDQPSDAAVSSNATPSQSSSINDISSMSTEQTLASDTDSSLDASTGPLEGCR

[6] = target: Mitogen-activated protein kinase 9 (Homo sapiens) (UniProt P45984); conditions: at 1 µM
[7] = target: Mitogen-activated protein kinase 1 (Homo sapiens) (UniProt P28482); conditions: at 0.1 µM
Sequence of Mitogen-activated protein kinase 1 (Homo sapiens) (P28482 whole entry): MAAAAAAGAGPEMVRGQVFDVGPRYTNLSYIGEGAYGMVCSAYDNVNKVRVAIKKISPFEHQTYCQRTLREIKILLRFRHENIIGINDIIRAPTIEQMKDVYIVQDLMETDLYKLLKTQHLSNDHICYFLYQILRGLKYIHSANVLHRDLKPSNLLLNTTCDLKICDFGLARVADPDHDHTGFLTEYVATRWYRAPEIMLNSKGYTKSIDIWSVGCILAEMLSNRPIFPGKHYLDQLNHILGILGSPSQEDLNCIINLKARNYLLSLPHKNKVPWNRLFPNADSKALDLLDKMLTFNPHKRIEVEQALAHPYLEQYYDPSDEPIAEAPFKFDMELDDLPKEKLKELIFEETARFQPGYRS

[8] = target: Mitogen-activated protein kinase 1 (Homo sapiens) (UniProt P28482); conditions: at 1 µM
[9] = target: Mitogen-activated protein kinase 3 (Homo sapiens) (UniProt P27361); conditions: at 0.1 µM;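 note: each value is a mean inhibition figure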
Sequence of Mitogen-activated protein kinase 3 (Homo sapiens) (P27361 whole entry): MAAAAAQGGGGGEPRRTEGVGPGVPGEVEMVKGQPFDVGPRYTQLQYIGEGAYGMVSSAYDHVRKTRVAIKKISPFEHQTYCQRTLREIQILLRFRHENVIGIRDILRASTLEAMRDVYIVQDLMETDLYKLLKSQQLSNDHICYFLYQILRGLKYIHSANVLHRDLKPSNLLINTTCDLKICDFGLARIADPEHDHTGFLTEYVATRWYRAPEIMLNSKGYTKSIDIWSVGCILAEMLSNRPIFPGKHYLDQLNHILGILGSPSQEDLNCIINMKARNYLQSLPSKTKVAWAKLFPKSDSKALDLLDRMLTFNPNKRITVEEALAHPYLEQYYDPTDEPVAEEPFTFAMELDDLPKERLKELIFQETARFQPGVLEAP

[10] = target: Homeodomain-interacting protein kinase 1 (Homo sapiens) (UniProt Q86Z02); conditions: at 0.1 µM

Sequence of Glycogen synthase kinase-3 beta (Homo sapiens) (P49841 whole entry, looked up): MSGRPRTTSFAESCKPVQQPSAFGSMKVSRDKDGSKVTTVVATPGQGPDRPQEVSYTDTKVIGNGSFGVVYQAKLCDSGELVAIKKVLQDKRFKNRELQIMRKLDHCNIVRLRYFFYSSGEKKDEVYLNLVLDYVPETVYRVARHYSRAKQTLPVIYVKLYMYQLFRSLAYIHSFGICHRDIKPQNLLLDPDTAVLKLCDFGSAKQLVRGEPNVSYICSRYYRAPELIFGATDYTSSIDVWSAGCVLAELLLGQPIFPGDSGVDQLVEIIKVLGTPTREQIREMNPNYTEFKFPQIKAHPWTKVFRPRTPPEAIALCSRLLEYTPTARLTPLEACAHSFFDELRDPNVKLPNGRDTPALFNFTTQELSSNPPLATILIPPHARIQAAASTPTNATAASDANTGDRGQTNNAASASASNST
Sequence of Homeodomain-interacting protein kinase 1 (Homo sapiens) (Q86Z02 whole entry, looked up): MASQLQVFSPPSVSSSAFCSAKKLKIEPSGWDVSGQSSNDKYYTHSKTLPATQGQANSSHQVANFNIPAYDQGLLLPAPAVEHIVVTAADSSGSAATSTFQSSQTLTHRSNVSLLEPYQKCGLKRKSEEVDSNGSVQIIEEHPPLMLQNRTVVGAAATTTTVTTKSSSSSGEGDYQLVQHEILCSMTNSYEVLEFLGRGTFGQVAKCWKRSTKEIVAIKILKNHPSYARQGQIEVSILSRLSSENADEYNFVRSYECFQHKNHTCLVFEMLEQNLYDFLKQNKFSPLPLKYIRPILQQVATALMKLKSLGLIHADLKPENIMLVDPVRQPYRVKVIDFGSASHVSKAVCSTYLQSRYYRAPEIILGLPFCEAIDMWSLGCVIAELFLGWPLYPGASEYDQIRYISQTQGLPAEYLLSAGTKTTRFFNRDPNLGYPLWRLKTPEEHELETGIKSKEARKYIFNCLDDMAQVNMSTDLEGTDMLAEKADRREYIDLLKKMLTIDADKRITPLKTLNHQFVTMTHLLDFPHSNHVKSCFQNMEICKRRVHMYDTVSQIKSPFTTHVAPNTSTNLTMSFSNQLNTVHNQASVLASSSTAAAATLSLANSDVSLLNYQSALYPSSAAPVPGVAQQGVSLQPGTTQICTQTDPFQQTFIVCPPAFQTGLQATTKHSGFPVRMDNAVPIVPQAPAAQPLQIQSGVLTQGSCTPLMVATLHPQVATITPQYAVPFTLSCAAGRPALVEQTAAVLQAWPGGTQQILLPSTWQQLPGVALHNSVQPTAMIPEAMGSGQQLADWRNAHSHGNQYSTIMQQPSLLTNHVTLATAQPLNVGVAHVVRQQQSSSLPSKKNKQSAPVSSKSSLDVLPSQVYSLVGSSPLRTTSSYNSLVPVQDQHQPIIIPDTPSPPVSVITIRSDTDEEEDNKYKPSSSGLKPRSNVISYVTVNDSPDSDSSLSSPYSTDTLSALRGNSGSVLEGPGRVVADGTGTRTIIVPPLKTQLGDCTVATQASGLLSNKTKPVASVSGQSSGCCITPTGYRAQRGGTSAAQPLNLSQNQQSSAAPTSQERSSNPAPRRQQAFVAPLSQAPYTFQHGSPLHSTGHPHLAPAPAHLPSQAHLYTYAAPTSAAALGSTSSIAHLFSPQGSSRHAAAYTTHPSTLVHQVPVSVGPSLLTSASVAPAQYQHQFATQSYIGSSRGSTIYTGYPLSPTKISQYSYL

COc1cc(Nc2ncc(-c3ccccc3)o2)cc(OC)c1OC
inhibition [1]: 35.8% | inhibition [2]: 11.2% | inhibition [3]: 0.61% | inhibition [4]: 3.87% | inhibition [5]: -3.91% | inhibition [6]: -3.35% | inhibition [7]: -2.3% | inhibition [8]: -1.83% | inhibition [9]: 0.83%

Fc1ccc(-c2nc3n(c2-c2ccncc2)CCS3)cc1
inhibition [1]: 7.8% | inhibition [10]: -4.87% | inhibition [2]: -3.92% | inhibition [3]: 0.39% | inhibition [4]: 1.1% | inhibition [5]: 7.66% | inhibition [6]: 25.9% | inhibition [7]: 3.06% | inhibition [8]: 5.59% | inhibition [9]: 2.96%

FC(F)(F)c1cccc(Nc2nccc(-c3cnn4nc(-c5ccccc5)ccc34)n2)c1
inhibition [10]: 7.68% | inhibition [2]: 51.8% | inhibition [3]: 6.64% | inhibition [4]: 35.8% | inhibition [5]: -0.53% | inhibition [6]: -1.92% | inhibition [7]: 4.13% | inhibition [8]: 3.46% | inhibition [9]: 0.87%

CCS(=O)(=O)c1ccc(OC)c(Nc2ncc(-c3ccccc3Cl)o2)c1
inhibition [1]: 1.12% | inhibition [10]: 1.24% | inhibition [2]: 9.06% | inhibition [3]: 8.83% | inhibition [4]: 47.5% | inhibition [5]: 1.42% | inhibition [6]: 1.23% | inhibition [7]: 0.66% | inhibition [8]: 0.84% | inhibition [9]: 1.66%

COc1ccc(-c2ccc3c(NC(=O)C4CC4)n[nH]c3n2)cc1
inhibition [10]: 1.57% | inhibition [2]: 2.49% | inhibition [3]: 0.72% | inhibition [4]: 0.93% | inhibition [5]: 3.56% | inhibition [6]: 1.85% | inhibition [7]: 2.19% | inhibition [8]: 3.67% | inhibition [9]: 4.98%

COc1ccc(C2=C(N3CCc4ccccc43)C(=O)NC2=O)cc1
inhibition [10]: 4.48% | inhibition [2]: 8.68% | inhibition [3]: 3.35% | inhibition [4]: 4.04% | inhibition [5]: 3.78% | inhibition [6]: 7.16% | inhibition [7]: -0.01% | inhibition [8]: 5.89% | inhibition [9]: 4.13%

O=C(Nc1ccc(Oc2ccc3[nH]c(NC(=O)c4ccccc4)nc3c2)cc1)Nc1cc(C(F)(F)F)ccc1F
inhibition [1]: 7.73% | inhibition [10]: -0.21% | inhibition [2]: 0.17% | inhibition [3]: 9.12% | inhibition [4]: 47.7% | inhibition [5]: 3.43% | inhibition [6]: 6.62% | inhibition [7]: 2.12% | inhibition [8]: 2.7% | inhibition [9]: 4.31%

NC(=O)c1cc(-c2ccc(F)cc2)cc(-c2ccncc2)c1N
inhibition [1]: 1.12% | inhibition [10]: 1.44% | inhibition [2]: 0.21% | inhibition [3]: -0.23% | inhibition [4]: 2.98% | inhibition [5]: 3.69% | inhibition [6]: 2.06% | inhibition [7]: 4.92% | inhibition [8]: 5.18% | inhibition [9]: 3.25%

O=C(Nc1n[nH]c2cc(-c3ccccc3)ccc12)C1CC1
inhibition [10]: 0.47% | inhibition [2]: 0.72% | inhibition [3]: 1.87% | inhibition [4]: 3.44% | inhibition [5]: 6.25% | inhibition [6]: 7.19% | inhibition [7]: 2.48% | inhibition [8]: 6.01% | inhibition [9]: 4.31%

COc1cc(C)c(N(C)C(=O)CN(C)C)cc1Nc1nc(Nc2cccc(F)c2C(N)=O)c2cc[nH]c2n1
inhibition [1]: -3.33% | inhibition [10]: -4.07% | inhibition [2]: 2.02% | inhibition [3]: 0.06% | inhibition [4]: 4.88% | inhibition [5]: 1.42% | inhibition [6]: 2.97% | inhibition [7]: 0.6% | inhibition [8]: 3.4% | inhibition [9]: 2.26%

NS(=O)(=O)c1ccc(N/N=C2\C(=O)Nc3ccc(C(=O)NCCCn4ccnc4)cc32)cc1
inhibition [1]: 77.7% | inhibition [10]: 4.8% | inhibition [2]: 34.3% | inhibition [3]: 3.92% | inhibition [4]: 17.6% | inhibition [5]: 6.1% | inhibition [6]: 10.9% | inhibition [7]: 9.89% | inhibition [8]: 38.5% | inhibition [9]: 5.16%

CNC(=O)c1cncc(/C=C/c2c(C)cccc2C)c1
inhibition [1]: -0.33% | inhibition [10]: -0.47% | inhibition [2]: 2.67% | inhibition [3]: 1.19% | inhibition [4]: 6.66% | inhibition [5]: 2.54% | inhibition [6]: 1.94% | inhibition [7]: -3.06% | inhibition [8]: 0.43% | inhibition [9]: 0.86%

O=C(Nc1n[nH]c2cc(-c3cc(F)ccc3F)ccc12)C1CC1
inhibition [10]: -1.3% | inhibition [2]: 1.85% | inhibition [3]: -0.9% | inhibition [4]: 3.56% | inhibition [5]: 4.38% | inhibition [6]: 6.23% | inhibition [7]: 2.24% | inhibition [8]: 4.09% | inhibition [9]: 4.01%

CCc1ccc(Oc2nccc(-c3c(-c4ccc(F)cc4)ncn3C3CCNCC3)n2)cc1
inhibition [1]: 7.29% | inhibition [10]: -2.3% | inhibition [2]: 1.77% | inhibition [3]: 0.48% | inhibition [4]: 2.99% | inhibition [7]: 6.77% | inhibition [8]: 11.6% | inhibition [9]: 5.92%

NC(=O)c1ccc(Oc2nccc(-c3c(-c4ccc(F)cc4)ncn3C3CCNCC3)n2)cc1
inhibition [1]: 3.17% | inhibition [10]: 0.03% | inhibition [2]: 2.53% | inhibition [3]: 0.33% | inhibition [4]: 0.25% | inhibition [7]: 5.21% | inhibition [8]: 6.64% | inhibition [9]: 3.78%

COc1cccc(/C=N/Nc2ncnc3c2cnn3-c2cccc(OC)c2)c1
inhibition [1]: 51.1% | inhibition [10]: -1.82% | inhibition [2]: 2.63% | inhibition [3]: 0.49% | inhibition [4]: 4.13% | inhibition [5]: 3.29% | inhibition [6]: 5.5% | inhibition [7]: 5.68% | inhibition [9]: 3.77%

Cc1ccc(C(=O)NC(C)C)cc1-c1ccc(C(=O)NCC2CC2)cc1
inhibition [1]: 3.01% | inhibition [10]: -2.55% | inhibition [2]: 1.88% | inhibition [3]: 0.31% | inhibition [4]: 3.79% | inhibition [5]: -1.51% | inhibition [6]: -0.22% | inhibition [7]: -3.93% | inhibition [8]: -4.45% | inhibition [9]: -2.87%

Fc1ccc(-c2ncn(C3CCNCC3)c2-c2ccnc(Oc3ccc(F)c(F)c3)n2)cc1
inhibition [1]: 2.53% | inhibition [10]: -6.31% | inhibition [2]: -2.14% | inhibition [3]: 0.46% | inhibition [4]: 1.77% | inhibition [7]: 4.93% | inhibition [8]: 6.35% | inhibition [9]: 3.84%

COc1cc(N2CCN(C(C)C)CC2)ccc1Nc1nc(Nc2ccc(F)cc2C(=O)NC[C@@H](O)CO)c2cc[nH]c2n1
inhibition [1]: -0.58% | inhibition [10]: 9.42% | inhibition [2]: 46.1% | inhibition [3]: 32.3% | inhibition [4]: 69.8% | inhibition [5]: 14.9% | inhibition [6]: 57.4% | inhibition [7]: 0.55% | inhibition [8]: 7.31% | inhibition [9]: 6.47%

NC(=O)Cc1ccccc1Oc1nccc(-c2c(-c3ccc(F)cc3)ncn2C2CCNCC2)n1
inhibition [1]: 1.98% | inhibition [10]: 0.04% | inhibition [2]: -0.28% | inhibition [3]: 1.66% | inhibition [4]: 3.18% | inhibition [7]: 0.51% | inhibition [8]: 4.48% | inhibition [9]: 1.47%

O=C(Nc1n[nH]c2nc(-c3ccc(O)cc3)c(Br)cc12)C1CC1
inhibition [10]: 14.7% | inhibition [2]: 58% | inhibition [3]: 2.65% | inhibition [4]: 10.4% | inhibition [5]: 12.2% | inhibition [6]: 19.4% | inhibition [7]: 5.75% | inhibition [8]: 10.1% | inhibition [9]: 5.33%

O=C1NC(=O)C(c2cccc(Cl)c2)=C1Nc1ccc(Cl)c(C(=O)O)c1
inhibition [10]: 2.03% | inhibition [2]: 1.77% | inhibition [3]: 1.36% | inhibition [4]: 0.39% | inhibition [5]: 1.14% | inhibition [6]: 3.47% | inhibition [7]: 11% | inhibition [8]: 5.36% | inhibition [9]: 5.36%

CN(c1ccc(NC(=O)Nc2c(Cl)cccc2Cl)cc1)c1ccnc(Nc2cccc(CS(C)(=O)=O)c2)n1
inhibition [1]: 9.63% | inhibition [10]: 2.01% | inhibition [2]: 5.39% | inhibition [3]: 7.1% | inhibition [4]: 18.4% | inhibition [5]: 5.56% | inhibition [6]: 8.85% | inhibition [7]: 3.03% | inhibition [8]: 2.83% | inhibition [9]: 2.56%

Fc1ccc(-c2ncn(C3CCNCC3)c2-c2ccnc(Oc3ccc4c(c3)OCO4)n2)cc1
inhibition [1]: 4.03% | inhibition [10]: 1.02% | inhibition [2]: 5.62% | inhibition [3]: 4.86% | inhibition [4]: 7.7% | inhibition [7]: 7.64% | inhibition [8]: 11.4% | inhibition [9]: 5.84%

O=C(Nc1n[nH]c2nc(-c3ccco3)ccc12)C1CC1
inhibition [10]: 0.14% | inhibition [2]: 1.4% | inhibition [3]: 2.3% | inhibition [4]: 6.99% | inhibition [5]: 0.84% | inhibition [6]: 2.1% | inhibition [7]: 0.04% | inhibition [8]: 0.76% | inhibition [9]: 0.6%

Fc1ccc(-c2ncn(C3CCNCC3)c2-c2ccnc(Oc3ccc(Oc4ccccc4)cc3)n2)cc1
inhibition [1]: 3.65% | inhibition [10]: -1.61% | inhibition [2]: 2.08% | inhibition [3]: -0.8% | inhibition [4]: 0.79% | inhibition [7]: 5.58% | inhibition [8]: 9.79% | inhibition [9]: 3.67%

CS(=O)(=O)CCNCc1ccc(-c2ccc3ncnc(Nc4ccc(OCc5ccccc5)c(Br)c4)c3c2)o1
inhibition [1]: -1.69% | inhibition [10]: -5.84% | inhibition [2]: -4.53% | inhibition [3]: 0.44% | inhibition [4]: 2.6% | inhibition [5]: 2.5% | inhibition [6]: 0.7% | inhibition [7]: 5.3% | inhibition [8]: 4.08% | inhibition [9]: 5.25%

N#Cc1ccc(Oc2nccc(-c3c(-c4ccc(F)cc4)ncn3C3CCNCC3)n2)cc1
inhibition [1]: 1.96% | inhibition [10]: -4.47% | inhibition [2]: -6.22% | inhibition [3]: -0.7% | inhibition [4]: -0.61% | inhibition [7]: 4.87% | inhibition [8]: 6.51% | inhibition [9]: 6.9%

NS(=O)(=O)c1ccc(Nc2cc(-c3ccc(O)c(F)c3)n[nH]2)cc1
inhibition [1]: 38% | inhibition [10]: 0.97% | inhibition [2]: 16.1% | inhibition [3]: 1.96% | inhibition [4]: 10.4% | inhibition [5]: -1.59% | inhibition [6]: 2.43% | inhibition [8]: -4.87% | inhibition [9]: -1.57%
